nsP2pro inh = Primary qHTS for inhibitors of NSP2Pro chikungunya virus (CHIKV); Potency, µM (top dose mostly 24.9 µM), without a hit: at the top dose activity change, negative = inhibition, usual class: inhibitors; 1.1% of 31,000 active; FRET peptide cleavage, nsP2pro, fluorescence 1 h; Polyprotein P1234 (Chikungunya virus (strain S27-African prototype)), Q8JUX6; also: nearly all actives have a fitted effect of over 60% in size
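Enzyme 150 nM, substrate 2.5 uM (both final); Tris-HCl 10 mM pH 8.0 + 0.01% Tween 20; cpd up to 25 uM, 7 pts; 15 min preinc., 1 h RT; fluorescence ex 525/em 598.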
CHIKV nsP2 cell = Secondary cell base assay for inhibitors of NSP2Pro Chikungunya virus (CHIKV). shares compounds with nsP2pro inh. cell-based CHIKV nsP2 protease reporter assay. Potency, µM (highest dose often 51.1 µM), for the others: top-dose activity change, negative = inhibition, hits mostly inhibitors. 10% of 450 active. AID 1964100, 2024; also: nearly all actives have a fitted effect of over 70% in size
NSP2 full ctr = Selectivity profile for inhibitors of NSP2Pro chikungunya virus (CHIKV): Full length NSP2 enzyme counterscreen (CHIKV-NSP2) | shares compounds with nsP2pro inh | Full-length CHIKV NSP2 protease enzymatic counterscreen | Potency, µM (titrated, usually from 50.7 µM), for inactives: at the top dose activity change, negative = inhibition, usual class: inhibitors | 39% of 410 active; also: nearly all actives have a fitted effect of over 65% in size
Furin counter = Selectivity profile for inhibitors of NSP2Pro chikungunya virus (CHIKV): Human furin counterscreen | shares compounds with nsP2pro inh | AID 1964102, 2024 | 6% of 410 active | Potency, µM (top dose mostly 50.6 µM), inactives show top-dose activity change, negative = inhibition, hits mostly inhibitors | Recombinant human furin enzymatic counterscreen, fluorogenic substrate
NS23 peptide cs = Selectivity profile for inhibitors of NSP2Pro chikungunya virus (CHIKV): Endogenous NS2/3 peptide Counterscreen. shares compounds with nsP2pro inh. Purified CHIKV nsP2 protease, endogenous NS2/3 peptide cleavage. Potency, µM (top dose mostly 51 µM), without a hit: at the highest dose activity change, negative = inhibition, actives largely listed as inhibitors. 34% of 410 active. AID 1964103, 2024; also: nearly all actives have a fitted effect of over 55% in size
Papain counter = Selectivity profile for inhibitors of NSP2Pro chikungunya virus (CHIKV): Papain Counterscreen. shares compounds with nsP2pro inh. purified papain protease activity, enzymatic inhibition. Potency, µM (titrated, usually from 51 µM), without a hit: at the top dose activity change, negative = inhibition, actives largely listed as inhibitors. 5% of 410 active
Target sequence (P00784 whole entry, looked up): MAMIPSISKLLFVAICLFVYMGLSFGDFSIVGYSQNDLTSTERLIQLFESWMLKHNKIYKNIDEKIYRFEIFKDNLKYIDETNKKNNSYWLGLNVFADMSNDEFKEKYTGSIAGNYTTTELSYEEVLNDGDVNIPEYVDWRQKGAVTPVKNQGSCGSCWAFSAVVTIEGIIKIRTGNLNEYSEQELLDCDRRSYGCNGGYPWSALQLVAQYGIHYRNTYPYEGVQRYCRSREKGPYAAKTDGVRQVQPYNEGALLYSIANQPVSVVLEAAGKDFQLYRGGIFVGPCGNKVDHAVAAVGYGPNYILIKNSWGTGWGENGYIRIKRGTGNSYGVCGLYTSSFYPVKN
nsP2pro conf qHTS = Confirmatory qHTS for inhibitors of NSP2Pro chikungunya virus (CHIKV). Potency, µM (highest dose often 25.5 µM), for the others: at the highest dose activity change, negative = inhibition, hits mostly inhibitors. 43% of 410 active. shares compounds with nsP2pro inh. CHIKV nsP2 protease enzymatic activity, qHTS. AID 1964105, 2024; also: nearly all actives have a fitted effect of over 75% in size
HCV NS3 counter = Selectivity profile for inhibitors of NSP2Pro chikungunya virus (CHIKV): NS34A-HCV Counterscreen. shares compounds with nsP2pro inh. HCV NS3/4A protease biochemical counterscreen. Potency, µM (titrated, usually from 50.9 µM), usual class: inhibitors. 20% of 410 active; also: nearly all actives have a fitted effect of over 55% in size
* marks the source's active call; other numbers are inactive results; i = inactive; ? = inconclusive; [ ] = dose if it differs, or a comment. Shown is part of a subset that was picked to be rich in hits. Calls follow the shape of the full dose curve. % is scaled to controls: 0 for no effect and ±100 for the full control effect; potency is read from the fitted curve at half-maximal effect.

SMILES	nsP2pro inh	others
COc1ccccc1NC(=O)Nc1ccc2ccccc2c1	44%
CCC(C)C(=O)OC12C(OC(C)=O)C(C)C3(O)C(C=C(CO)CC4(O)C(=O)C(C)=CC43)C1C2(C)C (centres undefined)	-8%[10 µM]
O=C1Nc2ccccc2CN(Cc2ccccc2)C12CCNC2 (centres undefined)	?	CHIKV nsP2 cell=43%
CCCCCCCCN=C(N)NC(N)=NCc1ccc(Cl)c(Cl)c1	98%
COc1ccc2[nH]c(C[C@@H]3C[C@@H](C(C)C)[C@H](CNC(=O)c4cccnc4)C=C3C)nc2n1	i
C[C@@H]1C[C@H](O)/C=C/[C@H](O)[C@@H](O)CC(=O)O1	-17%
CC(=O)c1c(C)oc2c1cc(NS(=O)(=O)c1c(C)cc(C)cc1C)c1ccccc12	-27%
N#Cc1cc(CN2CCCC(C(=O)Nc3cccc(-c4ccc(F)cc4)c3)C2)c[nH]1 (centres undefined)	3%
Cc1cn([C@H]2C[C@H](N[S+](=O)([O-])c3ccc4c(c3)OCCO4)[C@@H](CO)O2)c(=O)[nH]c1=O	0%
O=c1oc2cc(O)ccc2c2ccc(O)cc12	-8%
C=C1C(=O)O[C@@H]2CC(C)=C([C@@H](C)CCCO)[C@@H](OC(=O)C(C)C)[C@H]12	48%
Cc1ccc(-c2cc(C(=O)Nc3ccccc3C)c3ccccc3n2)cc1C	2%
Cc1nn(-c2ccc(F)cc2)c(-n2cccc2)c1C(=O)N1CCCCC1C (centres undefined)	-29%
COc1cc2nc(C3CC3)nc(N3CCN(c4ccccc4OC)CC3)c2cc1OC	24%
Cn1nnnc1SCC1=C(C(=O)O)N2C(=O)[C@H](NC(=O)C(O)c3ccccc3)C2SC1 (some centres undefined)	-19%
Cc1ccc(C)c(OCc2cc(C(=O)N3CCC(N4CCSCC4)CC3)no2)c1	-12%
CCOc1cc(S(=O)(=O)n2ccnc2C(C)C)ccc1Cl	8.9µM*	CHIKV nsP2 cell=-2%;NSP2 full ctr=16µM*;Furin counter=-5%;NS23 peptide cs=?;Papain counter=-6%;nsP2pro conf qHTS=?;HCV NS3 counter=9.2µM*
CN(C)CCc1c[nH]c2ccc(C[C@H]3COC(=O)N3)cc12	?	CHIKV nsP2 cell=1%;NSP2 full ctr=56%;Furin counter=0%;NS23 peptide cs=-10%;Papain counter=-1%;nsP2pro conf qHTS=?;HCV NS3 counter=i
CCCCN1C[C@H](O)[C@@H](O)[C@H](O)[C@H]1CO	3%
Cc1ccc([S+](=O)([O-])N2CCCCC23Cc2ccccc2NC3=O)cc1 (centres undefined)	i
Cc1[nH]cnc1CN1CCc2c(c3ccccc3n2C)C1=O	-12%
COC(=O)c1ccnc(-c2cc(C(=O)NCCc3ccccc3)ccn2)c1	57%
O=C(O)c1ccc(O)c2ncc(N3CCCCC3)cc12	i
CC(=O)Nc1sc2c(c1-c1ccc3c(c1)OCCCO3)CCNC2	-7%
O=C(Nc1ccccc1)NC1CCCN(c2ccc3nnc(-c4ccccc4)n3n2)C1 (centres undefined)	-1%
SMILES	nsP2pro inh	others
O=c1ncn(Cc2ccccc2)c2ccc(-c3cccnc3)nc12	-3%[39.2 µM]
COCCn1ccc2c(C3=CCOCC3)nc(-c3cccc4[nH]ccc34)cc21	-6%[39.2 µM]
COC(=O)c1c(NC(=O)CCCOc2ccc(C(C)(C)C)cc2)sc2c1CCC(C)C2 (centres undefined)	30%
Cc1ccc(-c2cc(C(=O)NCc3ccc(S(C)(=O)=O)cc3)c3ccccc3n2)cc1C	-6%
CN(Cc1cccc(N2CCN(Cc3c(Cl)ccc(Cl)c3Cl)CC2)c1)[S+](C)(=O)[O-]	-1%
Cc1cccc(N2CCN(c3ccc(C(=O)O)cc3NC(=O)c3cccc(Cl)c3)CC2C)c1 (centres undefined)	?	CHIKV nsP2 cell=13%;NSP2 full ctr=0%;Furin counter=-25%;NS23 peptide cs=18µM*;Papain counter=?;nsP2pro conf qHTS=8µM*;HCV NS3 counter=?
COc1ccsc1CNCC[C@@]1(c2ccccn2)CCOC2(CCCC2)C1	2%
CC(C)(C)OC(=O)N1CCN(c2ccc(NCc3ccc4c(c3)OCO4)cc2)CC1	?	CHIKV nsP2 cell=6.5µM*;NSP2 full ctr=0%;Furin counter=-12%;NS23 peptide cs=-22%;Papain counter=3%;nsP2pro conf qHTS=-6%;HCV NS3 counter=i
Cc1cc(NC(=O)Nc2nnc(-c3ccncc3)s2)ccc1F	0%
CC1=C(C)C(=O)C(CC[C@](C)(O)CCC[C@H](C)CCC[C@H](C)CCCC(C)C)=C(C)C1=O	-7%
Cc1ccc(S(=O)(=O)Nc2cnccc2C(=O)Nc2ccc(-n3cncn3)cc2)cc1	i
CN(c1ccc(NC(=O)Nc2ccccc2)cc1)S(=O)(=O)c1cnn(-c2ccc(F)cc2)c1	12%
O=C(O)C(Cl)Cl	1%
C[C@@H](CN1CCC(n2c(=O)[nH]c3cc(Cl)ccc32)CC1)NC(=O)c1ccc2ccccc2c1	0%
CC(C)C[C@H]1C(=O)N2CCC[C@H]2[C@]2(O)O[C@](NC(=O)[C@@H]3C[C@@H]4c5cccc6[nH]cc(c56)C[C@H]4N(C)C3)(C(C)C)C(=O)N12	-12%
CC(C)CCNC(=O)C1CCCN(C2CCN(CCc3ccccc3)CC2)C1 (centres undefined)	4%

Compound activity from PubChem.
